# Test results taken from publication PMC7862700, “An all-to-all approach to the identification of sequence-specific readers for epigenetic DNA modifications on cytosine”.
# Key:
# Experiment in all cases: DAPPL (digital affinity profiling via proximity ligation, sequencing); 10 mM Tris-HCl pH 7.5, 50 mM NaCl, 1 mM DTT, 4% glycerol, room temperature, 30 min; GST-TFs on glutathione beads, 16-mer random dsDNA library, 0.1% formaldehyde crosslink after washing; high values mean tight binding
# FLI1 = target: T1, FLI1 (Homo sapiens, UniProt Q01543 1-452); conditions: protein: recombinant; tags: N-terminal GST; dsDNA, one strand shown
# T1 sequence: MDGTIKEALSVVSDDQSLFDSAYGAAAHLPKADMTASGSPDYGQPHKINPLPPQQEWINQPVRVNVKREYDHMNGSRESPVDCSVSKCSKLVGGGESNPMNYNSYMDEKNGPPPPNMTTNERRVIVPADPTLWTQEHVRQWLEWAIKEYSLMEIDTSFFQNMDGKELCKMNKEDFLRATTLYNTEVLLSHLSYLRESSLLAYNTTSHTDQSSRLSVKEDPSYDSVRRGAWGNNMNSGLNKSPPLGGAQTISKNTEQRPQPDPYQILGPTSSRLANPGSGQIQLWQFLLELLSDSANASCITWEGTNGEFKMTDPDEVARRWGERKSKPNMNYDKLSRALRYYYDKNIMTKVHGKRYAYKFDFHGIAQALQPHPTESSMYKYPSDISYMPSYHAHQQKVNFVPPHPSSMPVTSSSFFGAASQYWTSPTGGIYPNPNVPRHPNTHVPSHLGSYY
# Procedure, shortened: (§1)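 Human transcription factors were made in yeast as GST fusions, captured on glutathione beads and barcoded with DNA. With a tag-only sample included, the pool was incubated with 200 nmole of a random double-stranded 16-mer DNA library in Tris/NaCl/DTT/glycerol buffer at room temperature for 30 min, then crosslinked with 0.1% formaldehyde after washing, ligated by proximity, amplified and sequenced. For binding signal, each hexamer's read frequency for a factor is divided by its frequency for the tag-only sample.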
# ELK1 = target: T2, ELK1 (Homo sapiens, UniProt P19419 1-428); conditions: protein: recombinant; tags: N-terminal GST; dsDNA, one strand shown
# T2 sequence: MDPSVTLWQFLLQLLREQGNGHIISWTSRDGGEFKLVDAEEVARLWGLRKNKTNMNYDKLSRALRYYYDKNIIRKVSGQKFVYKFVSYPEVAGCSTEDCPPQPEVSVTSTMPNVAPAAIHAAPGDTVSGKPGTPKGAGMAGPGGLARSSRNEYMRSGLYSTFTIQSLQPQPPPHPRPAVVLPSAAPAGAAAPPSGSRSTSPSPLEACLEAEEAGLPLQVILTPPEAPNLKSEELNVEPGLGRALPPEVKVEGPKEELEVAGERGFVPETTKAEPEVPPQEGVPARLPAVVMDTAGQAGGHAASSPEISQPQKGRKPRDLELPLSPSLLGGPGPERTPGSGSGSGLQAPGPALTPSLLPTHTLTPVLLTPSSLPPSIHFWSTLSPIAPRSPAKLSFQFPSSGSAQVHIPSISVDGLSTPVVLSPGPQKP
# Procedure, shortened: as §1
# GABPA = target: T3, GABPA (Homo sapiens, UniProt Q06546 1-454); conditions: protein: recombinant; tags: N-terminal GST; dsDNA, one strand shown
# T3 sequence: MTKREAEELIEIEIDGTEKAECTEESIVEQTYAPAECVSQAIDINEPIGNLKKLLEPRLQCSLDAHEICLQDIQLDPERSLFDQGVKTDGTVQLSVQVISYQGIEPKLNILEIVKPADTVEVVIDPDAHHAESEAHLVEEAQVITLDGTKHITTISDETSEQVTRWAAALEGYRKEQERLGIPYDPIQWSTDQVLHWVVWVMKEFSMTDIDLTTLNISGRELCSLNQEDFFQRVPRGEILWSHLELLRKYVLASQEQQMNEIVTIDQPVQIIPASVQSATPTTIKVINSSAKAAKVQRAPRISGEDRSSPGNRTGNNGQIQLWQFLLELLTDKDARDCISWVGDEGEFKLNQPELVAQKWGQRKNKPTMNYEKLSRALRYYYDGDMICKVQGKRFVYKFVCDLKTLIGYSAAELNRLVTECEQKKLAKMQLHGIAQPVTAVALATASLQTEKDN
# Procedure, shortened: as §1
# ERG = target: T4, ERG (Homo sapiens, UniProt P11308 1-479); conditions: protein: recombinant; tags: N-terminal GST; dsDNA, one strand shown
# T4 sequence: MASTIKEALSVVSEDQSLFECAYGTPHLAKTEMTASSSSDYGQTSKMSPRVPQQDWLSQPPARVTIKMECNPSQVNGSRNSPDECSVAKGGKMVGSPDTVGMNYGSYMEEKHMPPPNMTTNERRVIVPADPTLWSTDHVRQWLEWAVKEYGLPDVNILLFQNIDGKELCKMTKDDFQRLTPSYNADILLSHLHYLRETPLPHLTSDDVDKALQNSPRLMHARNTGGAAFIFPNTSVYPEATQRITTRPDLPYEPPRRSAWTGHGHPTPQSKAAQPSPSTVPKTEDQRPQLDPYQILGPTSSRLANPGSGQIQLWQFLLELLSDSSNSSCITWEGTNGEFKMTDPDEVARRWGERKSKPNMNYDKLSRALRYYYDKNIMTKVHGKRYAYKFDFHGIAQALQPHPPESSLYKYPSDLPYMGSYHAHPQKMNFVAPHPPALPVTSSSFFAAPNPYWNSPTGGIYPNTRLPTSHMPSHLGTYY
# Procedure, shortened: as §1
# ELF1 = ELF1 (Homo sapiens, UniProt P32519 1-619); conditions: protein: recombinant; tags: N-terminal GST; dsDNA, one strand shown
# Procedure, shortened: as §1
# EHF = target: T5, EHF (Homo sapiens, UniProt Q9NZC4 1-300); conditions: protein: recombinant; tags: N-terminal GST; dsDNA, one strand shown
# T5 sequence: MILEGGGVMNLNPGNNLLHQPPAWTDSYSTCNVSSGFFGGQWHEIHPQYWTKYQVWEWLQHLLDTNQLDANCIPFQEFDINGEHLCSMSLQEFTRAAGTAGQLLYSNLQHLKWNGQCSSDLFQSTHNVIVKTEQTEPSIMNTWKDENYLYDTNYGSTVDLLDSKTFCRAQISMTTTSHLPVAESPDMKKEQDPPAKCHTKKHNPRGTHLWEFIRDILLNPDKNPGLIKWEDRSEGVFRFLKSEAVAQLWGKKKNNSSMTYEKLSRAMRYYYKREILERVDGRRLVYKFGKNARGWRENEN
# Procedure, shortened: as §1
# SPI1 = SPI1 (Homo sapiens, UniProt P17947 1-270); conditions: protein: recombinant; tags: N-terminal GST; dsDNA, one strand shown
# Procedure, shortened: as §1
# SPIB = SPIB (Homo sapiens, UniProt Q01892 1-262); conditions: protein: recombinant; tags: N-terminal GST; dsDNA, one strand shown
# Procedure, shortened: as §1
# ELK3 = target: T6, ELK3 (Homo sapiens, UniProt P41970 1-407); conditions: protein: recombinant; tags: N-terminal GST; dsDNA, one strand shown
# T6 sequence: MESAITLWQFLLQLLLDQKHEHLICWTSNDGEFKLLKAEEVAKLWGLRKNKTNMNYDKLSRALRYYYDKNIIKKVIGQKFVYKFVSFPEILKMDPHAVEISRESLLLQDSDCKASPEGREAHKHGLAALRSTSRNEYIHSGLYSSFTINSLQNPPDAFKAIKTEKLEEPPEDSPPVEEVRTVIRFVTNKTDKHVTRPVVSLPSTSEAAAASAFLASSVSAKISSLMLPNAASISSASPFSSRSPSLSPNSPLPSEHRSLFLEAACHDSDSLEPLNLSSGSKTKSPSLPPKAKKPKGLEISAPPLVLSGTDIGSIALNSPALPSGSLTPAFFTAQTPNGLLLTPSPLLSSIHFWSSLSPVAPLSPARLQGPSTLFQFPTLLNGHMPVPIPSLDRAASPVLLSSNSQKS
# Procedure, shortened: as §1
# FEV = target: T7, FEV (Homo sapiens, UniProt Q99581 1-238); conditions: protein: recombinant; tags: N-terminal GST; dsDNA, one strand shown
# T7 sequence: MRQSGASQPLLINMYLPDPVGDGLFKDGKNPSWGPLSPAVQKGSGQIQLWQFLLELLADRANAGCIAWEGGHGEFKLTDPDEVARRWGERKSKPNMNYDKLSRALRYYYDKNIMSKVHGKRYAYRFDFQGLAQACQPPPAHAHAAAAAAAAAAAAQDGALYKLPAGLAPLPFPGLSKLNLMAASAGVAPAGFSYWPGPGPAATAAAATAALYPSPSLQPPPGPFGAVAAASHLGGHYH
# Procedure, shortened: as §1
# ETV5 = ETV5 (Homo sapiens, UniProt P41161 1-510); conditions: protein: recombinant; tags: N-terminal GST; dsDNA, one strand shown
# Procedure, shortened: as §1
# HSF1 = HSF1 (Homo sapiens, UniProt Q00613 1-529); conditions: protein: recombinant; tags: N-terminal GST; chain copies: 3; dsDNA, one strand shown
# Procedure, shortened: as §1
# SPIC = target: T8, SPIC (Homo sapiens, UniProt Q8N5J4 1-248); conditions: protein: recombinant; tags: N-terminal GST; dsDNA, one strand shown
# T8 sequence: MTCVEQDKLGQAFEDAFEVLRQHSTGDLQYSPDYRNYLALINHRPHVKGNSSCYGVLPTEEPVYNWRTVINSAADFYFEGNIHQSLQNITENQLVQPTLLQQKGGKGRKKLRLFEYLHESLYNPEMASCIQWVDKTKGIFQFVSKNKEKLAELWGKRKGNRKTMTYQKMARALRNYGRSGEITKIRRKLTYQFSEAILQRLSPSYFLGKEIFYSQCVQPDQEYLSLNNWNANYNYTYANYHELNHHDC
# Procedure, shortened: as §1
# ELF4 = ELF4 (Homo sapiens, UniProt Q99607 1-663); conditions: protein: recombinant; tags: N-terminal GST; dsDNA, one strand shown
# Procedure, shortened: as §1
# ELK4 = target: T9, ELK4 (Homo sapiens, UniProt P28324-2 1-405); conditions: protein: recombinant; tags: N-terminal GST; dsDNA, one strand shown
# T9 sequence: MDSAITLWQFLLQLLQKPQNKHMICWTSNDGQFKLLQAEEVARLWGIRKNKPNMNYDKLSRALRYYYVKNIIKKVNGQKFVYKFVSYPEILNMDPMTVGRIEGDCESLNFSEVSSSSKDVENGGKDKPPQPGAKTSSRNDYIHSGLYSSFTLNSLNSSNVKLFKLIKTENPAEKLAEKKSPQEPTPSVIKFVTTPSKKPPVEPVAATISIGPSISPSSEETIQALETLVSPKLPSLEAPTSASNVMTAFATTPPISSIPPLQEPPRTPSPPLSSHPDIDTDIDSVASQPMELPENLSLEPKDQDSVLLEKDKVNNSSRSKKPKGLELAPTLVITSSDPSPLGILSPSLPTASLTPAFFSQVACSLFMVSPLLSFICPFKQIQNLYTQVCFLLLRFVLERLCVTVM
# Procedure, shortened: as §1
# ETV2 = target: T10, ETV2 (Homo sapiens, UniProt O00321 1-342); conditions: protein: recombinant; tags: N-terminal GST; dsDNA, one strand shown
# T10 sequence: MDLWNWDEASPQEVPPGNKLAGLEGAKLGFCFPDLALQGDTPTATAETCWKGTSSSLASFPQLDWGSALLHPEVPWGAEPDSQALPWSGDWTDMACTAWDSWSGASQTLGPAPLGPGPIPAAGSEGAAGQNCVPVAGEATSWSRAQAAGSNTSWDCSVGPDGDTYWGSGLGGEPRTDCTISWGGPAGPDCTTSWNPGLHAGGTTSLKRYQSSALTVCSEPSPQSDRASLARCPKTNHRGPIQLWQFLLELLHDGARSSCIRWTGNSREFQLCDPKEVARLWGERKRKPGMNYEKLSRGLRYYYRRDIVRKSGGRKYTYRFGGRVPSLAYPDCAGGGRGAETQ
# Procedure, shortened: as §1
# ELF3 = target: T11, ELF3 (Homo sapiens, UniProt P78545 1-371); conditions: protein: recombinant; tags: N-terminal GST; dsDNA, one strand shown
# T11 sequence: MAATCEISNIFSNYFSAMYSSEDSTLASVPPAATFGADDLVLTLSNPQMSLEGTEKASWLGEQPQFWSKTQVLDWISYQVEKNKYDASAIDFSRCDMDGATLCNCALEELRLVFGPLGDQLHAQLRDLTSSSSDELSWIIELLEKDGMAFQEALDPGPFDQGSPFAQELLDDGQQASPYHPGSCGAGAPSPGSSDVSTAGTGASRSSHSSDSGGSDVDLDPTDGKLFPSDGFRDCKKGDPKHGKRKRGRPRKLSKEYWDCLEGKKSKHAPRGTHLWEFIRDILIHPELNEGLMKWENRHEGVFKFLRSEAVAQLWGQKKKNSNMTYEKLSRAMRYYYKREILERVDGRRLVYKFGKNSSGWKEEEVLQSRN
# Procedure, shortened: as §1
# CRX = CRX (Homo sapiens, UniProt O43186 1-299); conditions: protein: recombinant; tags: N-terminal GST; dsDNA, one strand shown
# Procedure, shortened: as §1
# ETV1 = ETV1 (Homo sapiens, UniProt P50549 1-477); conditions: protein: recombinant; tags: N-terminal GST; dsDNA, one strand shown
# Procedure, shortened: as §1
# CRX, sequence (O43186 whole entry): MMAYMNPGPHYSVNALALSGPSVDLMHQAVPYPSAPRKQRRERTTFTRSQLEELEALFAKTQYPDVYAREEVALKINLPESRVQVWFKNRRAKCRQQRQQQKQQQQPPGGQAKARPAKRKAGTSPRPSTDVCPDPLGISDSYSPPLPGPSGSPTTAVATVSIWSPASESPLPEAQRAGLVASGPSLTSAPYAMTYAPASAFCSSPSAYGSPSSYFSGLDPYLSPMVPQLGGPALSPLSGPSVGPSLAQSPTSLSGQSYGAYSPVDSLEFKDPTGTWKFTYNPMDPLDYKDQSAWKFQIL
# HSF1, sequence (Q00613 whole entry): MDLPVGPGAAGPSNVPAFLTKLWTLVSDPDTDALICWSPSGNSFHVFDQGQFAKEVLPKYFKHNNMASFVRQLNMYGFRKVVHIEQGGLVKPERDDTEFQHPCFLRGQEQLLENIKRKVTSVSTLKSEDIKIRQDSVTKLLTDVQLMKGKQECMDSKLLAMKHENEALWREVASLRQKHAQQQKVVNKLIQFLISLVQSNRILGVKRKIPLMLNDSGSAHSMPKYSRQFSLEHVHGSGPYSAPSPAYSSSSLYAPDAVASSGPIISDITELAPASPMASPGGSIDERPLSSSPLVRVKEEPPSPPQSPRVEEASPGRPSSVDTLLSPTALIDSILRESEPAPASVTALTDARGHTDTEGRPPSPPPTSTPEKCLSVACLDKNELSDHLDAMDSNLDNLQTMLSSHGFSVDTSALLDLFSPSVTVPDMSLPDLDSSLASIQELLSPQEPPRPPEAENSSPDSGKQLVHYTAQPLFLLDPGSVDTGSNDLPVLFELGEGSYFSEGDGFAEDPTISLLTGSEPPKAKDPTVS
# ETV1, sequence (P50549 whole entry): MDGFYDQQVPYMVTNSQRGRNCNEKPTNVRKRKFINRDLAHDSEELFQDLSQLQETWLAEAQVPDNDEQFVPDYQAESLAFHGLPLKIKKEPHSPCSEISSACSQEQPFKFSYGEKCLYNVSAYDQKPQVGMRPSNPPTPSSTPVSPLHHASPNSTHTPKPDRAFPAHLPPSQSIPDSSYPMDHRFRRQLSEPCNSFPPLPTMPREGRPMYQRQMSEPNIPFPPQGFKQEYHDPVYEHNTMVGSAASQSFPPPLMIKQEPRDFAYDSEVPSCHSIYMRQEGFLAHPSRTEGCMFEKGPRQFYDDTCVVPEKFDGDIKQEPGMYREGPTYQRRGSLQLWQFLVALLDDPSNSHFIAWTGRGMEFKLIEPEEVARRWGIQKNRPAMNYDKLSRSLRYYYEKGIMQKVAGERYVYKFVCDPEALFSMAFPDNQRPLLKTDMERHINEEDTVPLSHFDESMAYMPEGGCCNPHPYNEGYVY
# ELF4, sequence (Q99607 whole entry): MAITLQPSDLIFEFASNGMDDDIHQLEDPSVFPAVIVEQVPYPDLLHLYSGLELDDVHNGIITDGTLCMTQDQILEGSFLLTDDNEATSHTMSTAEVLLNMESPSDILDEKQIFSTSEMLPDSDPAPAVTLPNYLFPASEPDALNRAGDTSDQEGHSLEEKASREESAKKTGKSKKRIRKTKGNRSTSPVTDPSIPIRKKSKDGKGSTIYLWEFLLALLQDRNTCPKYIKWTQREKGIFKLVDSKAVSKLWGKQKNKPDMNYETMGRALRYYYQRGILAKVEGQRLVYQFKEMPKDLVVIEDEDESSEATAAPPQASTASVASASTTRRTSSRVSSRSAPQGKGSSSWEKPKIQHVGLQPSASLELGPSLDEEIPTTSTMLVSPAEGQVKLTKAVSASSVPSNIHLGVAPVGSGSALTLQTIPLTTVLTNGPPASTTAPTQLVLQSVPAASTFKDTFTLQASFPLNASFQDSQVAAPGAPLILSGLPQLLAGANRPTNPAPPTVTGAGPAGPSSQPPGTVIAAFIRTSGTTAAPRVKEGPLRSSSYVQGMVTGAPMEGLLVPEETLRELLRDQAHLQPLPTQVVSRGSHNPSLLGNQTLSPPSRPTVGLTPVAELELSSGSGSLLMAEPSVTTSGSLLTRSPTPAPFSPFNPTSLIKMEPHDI
# SPIB, sequence (Q01892 whole entry): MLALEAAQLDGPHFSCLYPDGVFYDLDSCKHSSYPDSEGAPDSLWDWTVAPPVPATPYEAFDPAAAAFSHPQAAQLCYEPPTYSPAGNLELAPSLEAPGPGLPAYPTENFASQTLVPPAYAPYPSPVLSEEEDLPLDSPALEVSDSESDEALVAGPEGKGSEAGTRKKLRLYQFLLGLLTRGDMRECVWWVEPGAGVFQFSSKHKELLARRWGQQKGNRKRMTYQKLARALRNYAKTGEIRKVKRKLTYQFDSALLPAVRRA
# ETV5, sequence (P41161 whole entry): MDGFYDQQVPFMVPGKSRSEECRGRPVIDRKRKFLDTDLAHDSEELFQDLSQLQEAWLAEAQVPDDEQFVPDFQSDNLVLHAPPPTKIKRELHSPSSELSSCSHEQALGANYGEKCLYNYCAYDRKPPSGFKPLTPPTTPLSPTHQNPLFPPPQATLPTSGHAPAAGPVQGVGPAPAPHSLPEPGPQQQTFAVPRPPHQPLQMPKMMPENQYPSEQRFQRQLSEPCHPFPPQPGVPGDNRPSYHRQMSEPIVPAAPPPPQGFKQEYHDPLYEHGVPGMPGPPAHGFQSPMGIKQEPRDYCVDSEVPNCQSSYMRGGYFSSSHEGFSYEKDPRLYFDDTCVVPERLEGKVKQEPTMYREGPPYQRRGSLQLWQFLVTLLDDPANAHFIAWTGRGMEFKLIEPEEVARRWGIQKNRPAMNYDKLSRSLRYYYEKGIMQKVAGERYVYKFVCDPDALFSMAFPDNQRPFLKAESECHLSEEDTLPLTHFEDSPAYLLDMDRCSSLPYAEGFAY
# ELF1, sequence (P32519 whole entry): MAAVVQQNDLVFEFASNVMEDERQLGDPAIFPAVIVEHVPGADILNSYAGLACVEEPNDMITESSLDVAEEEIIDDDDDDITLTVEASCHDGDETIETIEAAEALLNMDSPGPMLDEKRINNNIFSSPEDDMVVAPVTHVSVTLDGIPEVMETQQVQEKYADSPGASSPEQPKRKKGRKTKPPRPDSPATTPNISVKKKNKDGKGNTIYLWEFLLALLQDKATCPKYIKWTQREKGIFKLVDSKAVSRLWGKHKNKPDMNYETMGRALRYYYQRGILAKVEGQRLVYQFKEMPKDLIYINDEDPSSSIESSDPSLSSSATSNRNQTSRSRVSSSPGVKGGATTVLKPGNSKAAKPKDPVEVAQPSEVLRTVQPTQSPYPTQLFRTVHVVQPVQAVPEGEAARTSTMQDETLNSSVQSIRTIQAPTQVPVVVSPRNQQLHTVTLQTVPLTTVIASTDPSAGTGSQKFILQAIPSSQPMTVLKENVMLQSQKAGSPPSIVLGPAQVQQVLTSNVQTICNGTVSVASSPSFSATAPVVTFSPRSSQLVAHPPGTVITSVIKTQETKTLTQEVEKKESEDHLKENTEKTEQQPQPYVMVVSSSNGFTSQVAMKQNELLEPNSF
sequence,measurement,setting,value
ATCTGT,binding signal,FLI1,"1.25 fold enrichment (6-mer frequency, TF over GST control)"
same,binding signal,ELK1,"1.24 fold enrichment (6-mer frequency, TF over GST control)"
same,binding signal,GABPA,"1.18 fold enrichment (6-mer frequency, TF over GST control)"
same,binding signal,ERG,"1.19 fold enrichment (6-mer frequency, TF over GST control)"
same,binding signal,ELF1,"1.18 fold enrichment (6-mer frequency, TF over GST control)"
same,binding signal,EHF,"1.11 fold enrichment (6-mer frequency, TF over GST control)"
same,binding signal,SPI1,"1.13 fold enrichment (6-mer frequency, TF over GST control)"
same,binding signal,SPIB,"1.14 fold enrichment (6-mer frequency, TF over GST control)"
same,binding signal,ELK3,"1.07 fold enrichment (6-mer frequency, TF over GST control)"
same,binding signal,FEV,"1.22 fold enrichment (6-mer frequency, TF over GST control)"
same,binding signal,ETV5,"1.07 fold enrichment (6-mer frequency, TF over GST control)"
same,binding signal,HSF1,"1.26 fold enrichment (6-mer frequency, TF over GST control)"
same,binding signal,SPIC,"1.19 fold enrichment (6-mer frequency, TF over GST control)"
same,binding signal,ELF4,"1.21 fold enrichment (6-mer frequency, TF over GST control)"
same,binding signal,ELK4,"1.1 fold enrichment (6-mer frequency, TF over GST control)"
same,binding signal,ETV2,"1.19 fold enrichment (6-mer frequency, TF over GST control)"
same,binding signal,ELF3,"1.17 fold enrichment (6-mer frequency, TF over GST control)"
same,binding signal,CRX,"1.45 fold enrichment (6-mer frequency, TF over GST control)"
same,binding signal,ETV1,"1.26 fold enrichment (6-mer frequency, TF over GST control)"
